BAP1 inh: inhibitors of BAP1 deubiquitinase, primary screen, biochemical, Ub-AMC fluorescence, kinetic. hit rate 0.48% among 72,000. activity remaining (% of control), % at 20 µM. Ubiquitin carboxyl-terminal hydrolase BAP1 (Homo sapiens), Q92560. AID 436, 2006. recombinant BAP1, Ub-AMC hydrolysis fluorescence kinetic; active compounds read low;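 active means activity remaining at or below 50% of control, provided the compound also passes the data quality filters; inactive means the rest, including low values that fail the filters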;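 further: 100% = DMSO wells rate and 0% = substrate alone blank rate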
Target sequence (Q92560 whole entry, looked up): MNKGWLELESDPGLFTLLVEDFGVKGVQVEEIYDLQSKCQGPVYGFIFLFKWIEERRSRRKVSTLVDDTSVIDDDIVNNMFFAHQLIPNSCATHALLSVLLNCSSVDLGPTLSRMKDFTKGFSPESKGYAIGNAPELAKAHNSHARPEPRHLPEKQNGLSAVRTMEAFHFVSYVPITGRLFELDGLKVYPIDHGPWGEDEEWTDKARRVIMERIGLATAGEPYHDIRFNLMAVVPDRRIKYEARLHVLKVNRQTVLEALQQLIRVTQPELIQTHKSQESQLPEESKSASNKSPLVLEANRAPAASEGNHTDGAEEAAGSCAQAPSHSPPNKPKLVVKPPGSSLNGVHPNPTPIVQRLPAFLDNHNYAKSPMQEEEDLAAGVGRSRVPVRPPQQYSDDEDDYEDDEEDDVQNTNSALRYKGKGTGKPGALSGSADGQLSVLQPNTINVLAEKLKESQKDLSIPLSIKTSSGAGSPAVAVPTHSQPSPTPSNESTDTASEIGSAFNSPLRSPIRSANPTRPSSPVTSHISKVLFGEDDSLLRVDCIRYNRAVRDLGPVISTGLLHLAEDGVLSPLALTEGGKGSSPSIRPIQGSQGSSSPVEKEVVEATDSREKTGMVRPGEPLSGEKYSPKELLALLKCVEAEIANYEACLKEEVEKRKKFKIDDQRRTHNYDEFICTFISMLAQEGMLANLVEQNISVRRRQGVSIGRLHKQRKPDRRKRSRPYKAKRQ
S1P1 ag-PAM: S1P1 agonists and agonism potentiators, primary screen, cell-based, primary and confirmation screens, CRE-bla reporter. activation, % at 9.5 µM. hit rate 0.57% among 56,000. Sphingosine 1-phosphate receptor 1 (Homo sapiens), P21453. S1P1 CRE-bla cells, forskolin, beta-lactamase FRET, potentiator mode; S1P1 agonist co-added at EC20, 2 nM; 100% = saturating reference agonist, 0% = basal;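 active means activation above a cutoff set at the mean activation of all tested compounds plus 3 SD, cut at about 54% in these data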;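 further: forskolin at 4 µM as EC80 and the EC20 agonist is SEW2871; 100% = SEW2871 at its EC100 plus forskolin at EC80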
TNAP act DEA: human TNAP enzyme activators, primary screen, biochemical, luminescent, intermediate phosphate acceptor level. purified TNAP, CDP-star luminescence, 100 mM DEA, 30 min; active compounds read high; scale: 0 levamisole-inhibited, 1 vehicle-only enzyme. AID 813, 2007. 64,000 tested, under 10 active. activation factor at 20 µM;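 active means activation factor of at least 2 at 20 µM, relative to controls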
Hsp90 block: tumor Hsp90 inhibitors, primary screen, cell lysate, fluorescence polarization, NCI-N417 lysate; Heat shock protein HSP 90-alpha (Homo sapiens), P07900; Cy3B-geldanamycin FP displacement; inhibition, % at 30 µM; hit rate 0.35% among 64,000;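 active means inhibition above 50%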;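 further: 0% = tracer plus lysate wells and 100% = tracer alone without lysate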
HER2 expr 66K: inhibitors of Her2 protein expression, primary screen, SKBR-3 cells, AlphaScreen, 66K library. HER2 level % of control, % at 10 µM. hit rate 0.69% among 65,000. AID 645, 2007. Receptor tyrosine-protein kinase erbB-2 (Homo sapiens), P04626. SKBR-3 HER2 protein level, 18-24 h; active compounds read low;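 active means HER2 level under 5% of the carrier-only control; inconclusive means no clear call, values can overlap the other calls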;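 further: 100% = DMSO carrier and 0% = 500 nM PU-H71 HSP90 inhibitor; lower value means stronger loss of Her2 protein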
SK-BR-3 tox 24h: SK-BR-3 proliferation inhibitors, primary screen, cell-based, human, 24 h. SK-BR-3 viability, CellTiter-Glo ATP luminescence; active compounds read low. viability, % at 10 µM. hit rate 0.47% among 41,000. AID 847, 2007;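 active means viability at or below the median of all test compounds minus 3 SD, in both replicates if run twice, cut at about 45% in these data; inconclusive means duplicate replicates that disagree with each other; inactive means viability above that cutoff in every replicate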;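 further: 100% = median untreated cell wells and 0% = median positive control drug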
BAP1 inh confirm: BAP1 deubiquitinase inhibitors, hit retest, confirmation, orthogonal assay, biochemical, Ub-ethyl ester substrate, HPLC readout; shares compounds with BAP1 inh; purified BAP1, Ub-ethyl ester hydrolysis; active compounds read low; % of control activity, % at 20 µM; hit rate 8% among 310;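 active means percent of control activity at or below 60%; inconclusive means HPLC trace unusable from injection failure or solvent front hiding peaks; inactive means the rest, plus ubiquitin peak ratio over a set limit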
* = called active by the depositor; i = inactive; ? = inconclusive; / = not tested or not shown. The list is not random: actives were taken first. Their share in the collection is about 1.9%.

SMILES	BAP1 inh	S1P1 ag-PAM	TNAP act DEA	Hsp90 block	HER2 expr 66K	SK-BR-3 tox 24h	BAP1 inh confirm
O=C(NCc1cccs1)Nc1ccc2c(c1)OCO2	76	-2	1	-1	97	90	/
O=C(Nc1nc(-c2nc3ccccc3s2)cs1)c1ccc(S(=O)(=O)N2CCOCC2)cc1	42*	109*	0.9	1	74	70	109
N#C/C(=C\c1ccc(O)c(O)c1)S(=O)(=O)c1ccccc1	/	-2	0.6	42	171	72	/
Cc1ccc(-c2nc3ncccc3o2)cc1NC(=O)Cc1ccc(Cl)cc1	101	-33	0.9	-5	101	100	/
COc1ccc(Cn2nnnc2C(C(C)C)N(Cc2ccco2)Cc2cccs2)cc1 (stereo unspecified)	43*	48	1	3	84	/	108
O=C(c1cccnc1)N1CCN(S(=O)(=O)c2ccc(S(=O)(=O)N3CCCC3)cc2)CC1	75	/	0.9	-2	111	/	/
CC(C)c1nc(SCC(=O)Nc2cccc(C(F)(F)F)c2)c2c(=O)n(C)c(=O)n(C)c2n1	49*	8	1	-2	91	/	103
COc1ccc(-n2c(SCC(=O)Nc3ccc4c(c3)OCO4)nc3c(c2=O)SCC3)cc1	50*	-10	0.9	-6	101	/	105
N#Cc1nc(COc2ccccc2F)oc1NCc1ccc(F)cc1	75	14	0.8	-2	99	/	/
COc1cc2c(cc1OC)-c1cc(N3CCCCCC3)nc(=O)n1CC2	42*	-78	1	-6	92	99	142
CCOc1ccc(N2Cc3ccccc3C2)cc1	46*	-10	0.9	-5	125	/	94
Cc1cccn2c(=O)c3cc(C(=O)N4CCc5ccccc54)n(C)c3nc12	46*	-25	1.1	-1	80	84	i
CCOc1ccc(NC(=O)CSC(N)=O)cc1	100	1	0.8	2	108	/	/
O=C(NCc1ccccn1)Nc1ccc2c(c1)OCO2	45*	-3	0.9	-3	112	99	111
CC(C(=O)Nc1ncc2c(n1)CC(C)(C)CC2=O)N1C(=O)c2ccccc2C1=O (stereo unspecified)	93	0	0.9	-2	114	92	/
COC(=O)CSc1nc2ccc(NC(=O)CSc3nnnn3Cc3ccccc3)cc2s1	41*	/	0.9	-5	82	89	81
COc1ccccc1OCc1ccc(C(=O)n2nc(C)c(Cl)c2C)o1	45*	-1	0.9	0	79	94	128
COc1ccc(Br)cc1/C=c1\sc2nc(-c3ccco3)nn2c1=O	37*	-8	1	-12	66	70	75
COc1cc(OC)nc(NC(=O)CSc2nc3ccccc3o2)n1	43*	-15	0.9	0	130	127	84
Cc1cc(C)cc(OCc2nnc(SCC(=O)N3CCN(c4ccccc4)CC3)o2)c1	33*	2	0.8	2	68	88	94
C=CCn1c(SCCCCCC)nc(O)cc1=O	43*	1	/	-5	110	94	83
Cn1c(-n2c(CCN3C(=O)c4ccccc4C3=O)nc3ccccc3c2=O)nc2ccccc21	85	-20	0.9	-8	40	68	/
CCOc1cccc(-c2nnc3sc(C4CCCCC4)nn23)c1	87	42	0.8	-3	48	60	/
N#Cc1nc(-c2ccccc2F)oc1NCCN1CCOCC1	40*	-28	1	1	96	/	87
CC1CCc2nc(NC(=O)c3cc(C(C)(C)C)nn3C)sc2C1 (stereo unspecified)	47*	-10	0.9	0	95	94	123
SMILES	BAP1 inh	S1P1 ag-PAM	TNAP act DEA	Hsp90 block	HER2 expr 66K	SK-BR-3 tox 24h	BAP1 inh confirm
CCCCNC(=O)c1cc2c(-c3ccc(Cl)cc3)nn(C)c2s1	35*	-18	0.9	-3	67	/	95
C=CCN1C(=O)CSC1=Nc1cccc(O)c1	108	/	0.9	-5	101	116	/
COc1ccc(C(=S)N2CCN(c3cccc(Cl)c3)CC2)cc1	58	/	/	/	/	/	/
CCc1nc(N2CCCC(C)C2)c2oc3ccccc3c2n1 (stereo unspecified)	45*	-14	0.9	1	87	88	93
CCOC(=O)C1=C(C)N=c2s/c(=C/c3ccco3)c(=O)n2C1c1cccc(OC)c1 (stereo unspecified)	40*	-7	0.9	-25	92	/	66
Cc1ccc(-c2nc3s/c(=C\c4ccco4)c(=O)n3n2)cc1	35*	-13	0.9	-12	75	107	55*
COc1cccc(CN2CCN(Cc3ccc4c(c3)OCO4)CC2)c1OC	105	/	/	/	/	/	/
CCOC(=O)N1CCC(NC(=O)c2ccc3c(c2)sc2nc(-c4ccccc4)cn23)CC1	38*	-1	0.9	0	47	/	101
Cc1cccn2c(=O)c3cc(C(=O)N4c5ccccc5CC4C)n(C)c3nc12 (stereo unspecified)	65	-33	1.1	4	84	78	/
COC(=O)C1=C(N)Oc2cc(C)n(CCCn3ccnc3)c(=O)c2C1c1ccc(Cl)cc1 (stereo unspecified)	102	-9	0.9	-1	158	74	/
Fc1ccc(OCc2nn3cnnc3s2)cc1	81	-3	1	-5	76	92	/
Cn1c(C(C#N)C(=O)Cc2cccc3ccccc23)nc2ccccc21 (stereo unspecified)	/	/	0.9	/	79	84	/
CCCCCCn1c(-c2ccco2)nc2oc3cc(OC)ccc3c(=O)c2c1=O	44*	-34	0.9	-14	63	76	132
O=C(COc1ccc(-c2nnco2)cc1)N1CCN(S(=O)(=O)c2ccccc2)CC1	/	/	1	/	70	93	/

Compound activity as filed in PubChem BioAssay.
